PubChem BioAssay AID493221 (Johns Hopkins Ion Channel Center, 2011)
Out of some 2,400 compounds screened, about 1,700 (71%) were called active.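 Rule for the calls: active = choline transporter activity left, mean of duplicates at 10 µM, below buffer-only control mean minus 3 SD; inactive = the rest.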 So high a share suggests a set chosen from earlier hits. The list is a sample of the results.

Target: High affinity choline transporter 1 (Homo sapiens) (UniProt Q9GZV3)
Experiment: CHT inhibitors, confirmation, cell-based, membrane potential dye, duplicate (AID 493221)
Settings: CHT-expressing cells, at 10 µM, LV-to-AA substituted CHT, HEK293 cells

High affinity choline transporter 1 (Homo sapiens), sequence (Q9GZV3 whole entry, looked up): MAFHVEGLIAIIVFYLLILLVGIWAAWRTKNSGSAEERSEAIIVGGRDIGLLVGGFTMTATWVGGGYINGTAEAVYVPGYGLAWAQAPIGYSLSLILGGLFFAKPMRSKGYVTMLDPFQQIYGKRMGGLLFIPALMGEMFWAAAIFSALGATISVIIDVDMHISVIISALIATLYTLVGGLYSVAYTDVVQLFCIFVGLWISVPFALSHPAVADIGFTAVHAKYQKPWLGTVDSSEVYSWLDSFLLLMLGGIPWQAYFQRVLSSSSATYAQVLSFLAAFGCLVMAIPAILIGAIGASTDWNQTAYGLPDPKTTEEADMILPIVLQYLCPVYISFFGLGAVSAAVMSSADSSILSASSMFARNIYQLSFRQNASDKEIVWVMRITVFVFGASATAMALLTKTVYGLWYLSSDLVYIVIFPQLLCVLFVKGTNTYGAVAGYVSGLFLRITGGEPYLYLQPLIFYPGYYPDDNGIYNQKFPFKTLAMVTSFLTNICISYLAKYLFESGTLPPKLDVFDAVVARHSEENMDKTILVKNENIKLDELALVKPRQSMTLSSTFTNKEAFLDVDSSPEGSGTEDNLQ

Structure (SMILES)	CHT activity remaining % of control (stronger effect = lower value)
O=S(=O)(Nc1ccc(Cl)cn1)c1cnc(Cl)c(Br)c1	inactive
Cc1cc(NS(=O)(=O)c2ccc(NC(=O)C(C)Oc3cccc(C)c3C)cc2)nc(C)n1 (centres undefined)	13.3% (active)
CCOCCCN(C)C1CCN(C(=O)c2oc3ccccc3c2NC(=O)COc2cccc(C)c2)CC1	44.8% (active)
CCN(CC)Cc1c(C(=O)N/N=C/c2cccc(OCc3ccc(F)cc3)c2)nnn1-c1nonc1N	inactive
O=C1c2cccc3cccc(c23)C(=O)N1CCCCCc1n[nH]c(=S)o1	inactive
COc1ccc(C(=O)NC(=S)NNC(=O)CCc2ccccc2)cc1	66.3% (active)
COc1ccc(-n2nnnc2CNC(=O)c2ccc3ccccc3c2)cc1	56.6% (active)
COc1ccc(S(=O)(=O)N2CCN(C(=O)NC3CCCCC3)CC2)cc1	inactive
COc1ccc(C(=O)NC(C)c2nccs2)cc1OC1CCN(C(C)C)CC1 (centres undefined)	22.1% (active)
Cc1ccc(CS(=O)(=O)c2ncc(Cl)c(C(=O)Nc3nnc(C)s3)n2)cc1	25.2% (active)
CCc1ccccc1N1CN(Cc2ccco2)CNC1=S	inactive
CC(NC(=O)c1ccc(N2CCNCC2)c([N+](=O)[O-])c1)C12CC3CC(CC(C3)C1)C2 (centres undefined)	52.3% (active)
CCNC(=O)CC1C(=O)N(c2ccc(F)cc2)C(=O)N1CCc1sccc1C (centres undefined)	inactive
C=CCn1c(SCc2ccc(C(=O)NCCO)cc2)nc2ccccc2c1=O	inactive
CC1CCCC(NC(=O)c2cccc(N3CCCC3=O)c2)C1C (centres undefined)	45.1% (active)
O=C(O/N=C(/c1ccccc1)c1ccncc1)c1ccccc1[N+](=O)[O-]	60.1% (active)
COc1ccc(NC(=O)c2sc(N)nc2-c2ccccc2)cc1	53.4% (active)
Cc1ccccc1-n1c(C)cc(/C=N/NC(=O)c2ccc(CN3CCOCC3)cc2)c1C	69.4% (active)
O=C(Nc1ccc(F)c(Cl)c1)C1CCN(S(=O)(=O)c2cccnc2)CC1	38.1% (active)
CC1CCN(C(=O)CN(c2ccc(Oc3ccccc3)cc2)S(C)(=O)=O)CC1	inactive
CCOC(=O)C1(CCOC)CCN(Cc2ccc(C(=O)OC)cc2)CC1	71% (active)
CC1CCN(CCCNC(=O)CN2C(=O)CSc3ccc(S(=O)(=O)N4CCCCC4)cc32)CC1	53.6% (active)
CC(C)(C)c1ccc(C(=O)CSc2ncn[nH]2)cc1	42.8% (active)
CCCCCn1c(=O)c(C(=O)OCC)c(Cl)c2ccccc21	45.3% (active)
OC1CN=C2Sc3ccccc3N2C1 (centres undefined)	46.2% (active)

Structure (SMILES)	CHT activity remaining % of control (stronger effect = lower value)
Cc1nn(CC(=O)NCC2CCCO2)c(=O)c2cc3ccccc3n12 (centres undefined)	inactive
CC(C(=O)NC1CCS(=O)(=O)C1)N1C(=O)/C(=C/c2ccc(Cl)cc2)SC1=S (centres undefined)	69.7% (active)
COC(=O)C(C(=O)Nc1cccc(Cl)c1C)C1CCCC1 (centres undefined)	inactive
C/C(=N\Nc1nc2ccccc2[nH]1)c1cccs1	19.1% (active)
CCC(C)c1ccc(NC(=S)NCc2ccccn2)cc1 (centres undefined)	45.6% (active)
O=C(OCC(=O)c1c[nH]c2ccccc12)c1cccc(O)c1	56% (active)
O=C(C1CCN(S(=O)(=O)c2ccc(Br)s2)CC1)N1CCN(c2ccccc2)CC1	41.8% (active)
O=[N+]([O-])c1ccccc1Nc1ccc(O)cc1	42.1% (active)
O=C(Cn1ncc2c3ccccc3n(Cc3ccccc3)c2c1=O)NCCCN1CCOCC1	32.8% (active)
Nc1cc(N2CCCCCC2)c2nonc2c1[N+](=O)[O-]	68.5% (active)
COc1cc2ccccc2cc1C(=O)Nc1ccc(S(=O)(=O)Nc2cc(C)on2)cc1	49.4% (active)
Cc1ccc(C(=O)N/C(=C/C=C/c2ccccc2)C(=O)NCc2ccco2)cc1	47.3% (active)
CC(C)n1c(=S)[nH]c2cc(C(F)(F)F)ccc21	59.3% (active)
COC(=O)CN1C(C)=Nc2ccc(Br)cc2C1c1ccccc1 (centres undefined)	inactive
CCC(C(=O)N1CCOCC1)n1c(C(=O)OC)cc2occc21 (centres undefined)	55% (active)
CCOC(=O)N1CCN(C(=O)c2ccc(CN(c3ccc(C)c(C)c3)S(C)(=O)=O)cc2)CC1	inactive
COc1ccc(C(CNC(=O)c2cccc(NS(=O)(=O)c3ccc(C)c(F)c3)c2)N2CCCC2)cc1 (centres undefined)	38.4% (active)
Cc1c(C(=O)OC(C)C)sc(NC(=O)c2cccnc2)c1C#N	61.9% (active)
CN(CCC#N)c1ncnc2scc(-c3ccccc3)c12	50.5% (active)
N#Cc1ccc(C(=O)Nc2cccc3cccnc23)c(F)c1	inactive
CC(=O)N1CCN(S(=O)(=O)c2cccc(C(=O)NC3CCC(C)CC3)c2)CC1 (centres undefined)	70.5% (active)
COc1ccc(Cn2c(=O)sc3ccccc32)cc1OC	63.4% (active)
Cc1ccc(S(=O)(=O)/N=C(/NC(=S)Nc2c(C)n(C)n(-c3ccccc3)c2=O)c2ccccc2)cc1	39.1% (active)
FC(F)(F)c1cccc(NC(=S)Nc2cccc(Cl)c2)c1	inactive
COC(=O)c1ccccc1NC(=O)Cn1nc(C(F)(F)F)c2c1CCC2	inactive

Structure (SMILES)	CHT activity remaining % of control (stronger effect = lower value)
COc1nc(OC)nc(N(C)CCO)n1	inactive
O=c1c2ccccc2nnn1CSc1nc2sc3c(c2c(=O)n1CC1CCCO1)CCC3 (centres undefined)	24% (active)
O=C(Nc1ccccc1C(=O)NCCCn1ccnc1)c1ccc(Cl)cc1Cl	52.6% (active)
CN(C)c1ccc(Nc2c3c4c(cccc4n(C)c2=O)C(=O)c2ccccc2-3)cc1	42.1% (active)
O=C(Nc1ccn(Cc2ccccc2)n1)c1n[nH]c([N+](=O)[O-])c1Cl	48.6% (active)
Cc1cc(OC(C)C(=O)Nc2ccc(S(=O)(=O)Nc3onc(C)c3C)cc2)cc(C)c1Cl (centres undefined)	57.7% (active)
Cc1ccc(C(=O)NC2CCCC(C)C2C)cc1S(=O)(=O)N1CCCCC1 (centres undefined)	43.5% (active)
O=C(NCCc1ccc2c(c1)OCCO2)c1cc2ccccc2o1	42.2% (active)
CC(=O)Nc1nc2c(s1)C(=O)NCC(C)(C)C2	inactive
CC(Oc1ccc2ccccc2c1)C(=O)NNC(=S)NC(=O)c1ccco1 (centres undefined)	67% (active)
Cc1ccc(NNC(=O)c2cccs2)cc1Cl	64.8% (active)
CCOc1ccc(/C=C2\SC(=S)N(NC(=O)c3ccncc3)C2=O)cc1OC	69.4% (active)
CCc1ccc2c(c1)C1(NN=C(c3ccccc3)S1)C(=O)N2 (centres undefined)	54.3% (active)
COc1ccc(N2C(=O)CNC2=S)cc1	inactive
CCOC(=O)N1CCN(C(=O)C2CCN(c3ncnc4c3sc3cccc(F)c34)CC2)CC1	68.8% (active)
CC1CN(S(=O)(=O)c2ccc(C(=O)NN3CCN(C)CC3)cc2)CC(C)O1 (centres undefined)	inactive
CCc1cc2c(N3CCN(c4nnc(CC)s4)CC3)ncnc2s1	67.1% (active)
Cc1cccnc1NC(=O)c1cccc(S(=O)(=O)N2CCN(c3ccc(F)cc3)CC2)c1	56.9% (active)
Cc1oc2cc([N+](=O)[O-])c(O)c([N+](=O)[O-])c2c1C(=O)c1ccc(Br)cc1	inactive
CCCCn1c(SCC(=O)NCC2CCCO2)nc2ccc(N3CCOCC3)cc2c1=O (centres undefined)	inactive
C/C(=N/NC(=O)c1cc(Cl)ccc1O)C12CC3CC(CC(C3)C1)C2	46.3% (active)
Cc1oc2c(F)c(F)c(F)c(F)c2c1S(=O)(=O)Nc1cccc(C(F)(F)F)c1	57.3% (active)
CCOc1ccccc1Nc1ccc2nonc2c1[N+](=O)[O-]	33.1% (active)
Cc1ccccc1-n1nnc2c(=O)oc3ccccc3c21	inactive
O=C(CCCN1C(=O)CSc2ncccc21)N1CCN(c2cccc(C(F)(F)F)c2)CC1	42.1% (active)

Structure (SMILES)	CHT activity remaining % of control (stronger effect = lower value)
COc1ccc(/C=C2/SC(=O)N(CCCCCC(=O)Nc3ccccc3C(=O)O)C2=S)cc1	29.7% (active)
Cc1[nH]c2ccccc2c1C(=O)CN1CCCC(C)C1 (centres undefined)	60.9% (active)
Cc1cccc(C)c1NC(=O)c1ccc(CN2CCc3ccccc3C2)cc1	53.4% (active)
COCCNc1nc(-n2nc(C)cc2C)nc2sc3c(c12)CCCC3	71.2% (active)
CC1(C)SC2C(NC(=O)COc3ccccc3)C(=O)N2C1C(=O)O (centres undefined)	inactive
CCN(Cc1ccccc1)S(=O)(=O)c1cc(C(=O)O)ccc1OC	58.7% (active)
CCS(=O)(=O)C1=NSC2=NC(=O)/C(=C\c3ccc(OS(=O)(=O)c4ccccc4)cc3)C(=N)N21	53.4% (active)
CCc1nc(C)cn1S(=O)(=O)c1cc([N+](=O)[O-])ccc1Cl	inactive
CC(=O)OCCOCn1cnn2c(=O)c(Br)c(C)nc12	37.2% (active)
CN(Cc1ccccc1)CC(O)COc1ccc(CNCc2cc3ccccc3s2)cc1 (centres undefined)	53.6% (active)
Cn1c2ccccc2c(=O)c2c(O)cccc21	65.5% (active)
O=C(/C=C/c1cn(-c2ccccc2)nc1-c1ccc2c(c1)OCCO2)NCCCN1CCOCC1	26.1% (active)
CCN(CC)CCC(c1ccc2c(c1)OCO2)c1c(OC)cc(OC)c2c(-c3ccccc3)cc(=O)oc12 (centres undefined)	70.5% (active)
O=C(O)CC1=C(Nc2ccccc2)C(=O)N(c2ccccc2)C1c1ccc(Cl)cc1 (centres undefined)	26.7% (active)
O=C(c1c(F)cccc1Cl)N1CCN(S(=O)(=O)c2ccc3c(c2)OCCCO3)CC1	inactive
COc1ccc(C(=O)NC(Cc2ccc(OC(=O)c3ccc(OC)cc3)cc2)C(=O)O)cc1 (centres undefined)	18.8% (active)
O=C(NCCCn1ccnc1)C(=O)c1cn(CC(=O)N2CCCCCC2)c2ccccc12	59.8% (active)
COc1ccc(OCC(=O)OCCN(C)C)cc1	11.5% (active)
CCCCCn1c(=O)[nH]c2cc(C(=O)NCCCN3CCCCC3C)ccc2c1=O (centres undefined)	35.4% (active)
COc1cccc(-c2nn(-c3ccccc3)cc2/C=C(\C#N)C(=O)NCCCn2ccnc2)c1	28.8% (active)
O=C1/C(=C/c2ccc(F)cc2)SC(=S)N1NS(=O)(=O)c1ccccc1	71.2% (active)
CC(=O)c1ccc(Oc2cc(C)nc(-n3nc(C)cc3C)n2)cc1	inactive
CCN(CC(=O)NCc1ccc(Cl)cc1)C(=O)CSc1ccccc1	inactive
O=C(O)c1ccc(N/N=C/c2cn(-c3ccccc3)nc2-c2cccs2)cc1	65.1% (active)
